Each structure is given as a SMILES string. Where a name gives a salt, the structure may show the parent alone.

Our source for the neurite formation score values is the supplement of paper PMC8047044.

For test [1], the system named is Neuro-2a. The experiment in a line: neurite formation score, plate-normalized to DMSO control mean 5.04 (score (0-8 scale)); higher = more or longer neurites. To be noted: 1 µM. On the procedure:
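Neuro-2a mouse neuroblastoma cells in PLL-coated 96-well plates were pre-treated for 1 h in DMEM(+) with each kinase inhibitor at 1 µM, then switched to serum-free DMEM(-) with inhibitor to induce neurite outgrowth and fixed about 2-3 h later. Three blinded observers scored neurite formation from 0 (no neurites) to 8 (long neurites on almost all cells).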

Test [2] concerns Neuro-2a. Described as above. To be noted: 0.1 µM. On the procedure:
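Neuro-2a mouse neuroblastoma cells in PLL-coated 96-well plates were pre-treated for 1 h in DMEM(+) with each kinase inhibitor at 0.1 µM, then switched to serum-free DMEM(-) with inhibitor to induce neurite outgrowth and fixed about 2-3 h later. Three blinded observers scored neurite formation from 0 (no neurites) to 8 (long neurites on almost all cells).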

As for `O=C1NCCCc2c1oc1ccc(O)cc21`, the neurite formation score in the test with Neuro-2a [1] stood at 5.29; with Neuro-2a [2], 4.58.

Regarding `Cc1cnc(NC(=O)Nc2cc(Br)c(C)cc2OC[C@@H]2CNCCO2)cn1`, the neurite formation score with Neuro-2a [1] amounted to 4.96; in the test with Neuro-2a [2] it was 4.58.

For `CNC(=O)c1ccccc1Nc1nc(Nc2ccc(N3CCOCC3)cc2OC)ncc1Cl`, the neurite formation score was 4.29 with Neuro-2a [1] and 4.58 with Neuro-2a [2].

Regarding `O=C(NOCC(O)CO)c1cc(Br)c(F)c(F)c1Nc1ccc(I)cc1F` (stereo not given), the neurite formation score in the test on Neuro-2a [1] was found to be 4.57; in the test with Neuro-2a [2], 4.88.

As to `Cc1nc(N)sc1-c1ccnc(Nc2ccc(N3CCOCC3)cc2)n1`, the neurite formation score in the test on Neuro-2a [1] was 4.69; in the test on Neuro-2a [2] it was 4.58.

As to `Oc1cccc(-c2nc(N3CCOCC3)c3oc4ncccc4c3n2)c1`, the neurite formation score with Neuro-2a [1] was determined as 5.24; in the test with Neuro-2a [2], 4.04.

Consider `NC(=O)c1ccc(-c2nc(-c3ccc4c(c3)OCCO4)c(-c3ccccn3)[nH]2)cc1`, for which the results for the neurite formation score in the test on Neuro-2a [1] and with Neuro-2a [2] were 4.36 and 4.92, respectively.

Turning to `Cn1cc(-c2[nH]c3cc(NC(=O)[C@H](N)C4CCCCC4)cc4c3c2C=NNC4=O)cn1`, the neurite formation score with Neuro-2a [1] was found to be 3.63; in the test with Neuro-2a [2], 4.25.

With `Cc1cc(C(=O)NOCCO)c(Nc2ccc(I)cc2F)n(C)c1=O`, the neurite formation score in the test with Neuro-2a [1] was 3.96; in the test on Neuro-2a [2], 3.92.

Turning to `NC1(Cc2ccc(Cl)cc2)CCN(c2ncnc3[nH]ccc23)CC1`, the neurite formation score in the test with Neuro-2a [1] came out at 5.63; in the test with Neuro-2a [2], 4.92.

On to `O=c1cc(CN2CCOCC2)occ1OCCCCCSc1ccnc2cc(C(F)(F)F)ccc12`, for which the neurite formation score in the test on Neuro-2a [1] stood at 4.21; in the test with Neuro-2a [2] it was 5.75.

`CCN1CCN(Cc2ccc(-c3cc4c(N[C@H](C)c5ccccc5)ncnc4[nH]3)cc2)CC1`: the neurite formation score in the test with Neuro-2a [1] worked out at 2.57; in the test with Neuro-2a [2], 4.54.

As to `CC(C)(O)CC(=O)NCCn1ccc2ncnc(Nc3ccc(Oc4cccc(C(F)(F)F)c4)c(Cl)c3)c21`, the neurite formation score with Neuro-2a [1] was determined as 5.14; in the test with Neuro-2a [2], 4.42.

`COc1cc(C(=O)NC2CCN(C)CC2)c(F)cc1Nc1ncc2c(n1)N(C1CCCC1)CC(F)(F)C(=O)N2C`: the neurite formation score in the test with Neuro-2a [1] was found to be 5.54; with Neuro-2a [2] it was 5.08.

Consider `CCN(CC)CCCC(C)Nc1ccnc2cc(Cl)ccc12` (stereo not given) [Chloroquine diphosphate], for which the neurite formation score in the test on Neuro-2a [1] came to 4.96; in the test on Neuro-2a [2] it was 4.58.

Regarding `N#Cc1ccc2[nH]c(O)c(-c3ccc(CN4CCOCC4)cn3)c2c1`, the figures for the neurite formation score with Neuro-2a [1] and in the test on Neuro-2a [2] were 4.54 and 4.08, respectively.

`CS(=O)(=O)CCNCc1ccc(-c2ccc3ncnc(Nc4ccc(OCc5cccc(F)c5)c(Cl)c4)c3c2)o1` [Lapatinib]: the neurite formation score is 4.24 in the test on Neuro-2a [1] and 4.88 in the test on Neuro-2a [2].

On to `CNC(=O)c1cc(Oc2ccc(NC(=O)Nc3ccc(Cl)c(C(F)(F)F)c3)c(F)c2)ccn1` [Regorafenib], for which the neurite formation score with Neuro-2a [1] is 5.24; in the test with Neuro-2a [2], 4.88.

With `Cc1c(Cn2c(C)nc3c(C(=O)O)cc(N4CCOCC4)cc32)cccc1C(F)(F)F`, the neurite formation score in the test with Neuro-2a [1] stood at 4.88; in the test on Neuro-2a [2] it was 4.08.

For the compound `C=CC(=O)Nc1cc2c(Nc3ccc(F)c(Cl)c3)ncnc2cc1OCCCN1CCOCC1` [Canertinib (CI-1033)], the neurite formation score turned out to be 4.57 in the test on Neuro-2a [1] and 4.71 in the test with Neuro-2a [2].

As to `O=C(c1ccc(Nc2nccc(-c3cc4ccccc4s3)n2)cc1)N1CCC(N2CCCC2)CC1` [IKK-16 (IKK Inhibitor VII)], the neurite formation score in the test on Neuro-2a [1] was determined as 4.54; with Neuro-2a [2], 3.75.

With `O=C(Cc1ccc(-c2ccc(OCCN3CCOCC3)cc2)cn1)NCc1ccccc1`, the neurite formation score in the test with Neuro-2a [1] was -0.529; with Neuro-2a [2], -0.243.

For the compound `CCCS(=O)(=O)Nc1ccc(F)c(C(=O)c2c[nH]c3ncc(-c4ccc(Cl)cc4)cc23)c1F` [Vemurafenib (PLX4032, RG7204)], the neurite formation score in the test on Neuro-2a [1] amounted to 3.91; with Neuro-2a [2], 4.04.

Turning to `COc1cc(N2CCC(N(C)C)CC2)ccc1Nc1ncc(Cl)c(Nc2ccccc2P(C)(C)=O)n1`, the neurite formation score in the test on Neuro-2a [1] was 4.57; with Neuro-2a [2], 4.38.

With `NC(=O)c1cccc(-c2cc(Nc3ccc(OC(F)(F)F)cc3)ncn2)c1`, the neurite formation score was 5.14 with Neuro-2a [1] and 3.76 in the test on Neuro-2a [2].

`CC(C)(C)c1cc(NC(=O)Nc2ccc(-c3cn4c(n3)sc3cc(OCCN5CCOCC5)ccc34)cc2)no1` [Quizartinib (AC220)]: the values for the neurite formation score in the test on Neuro-2a [1] and in the test with Neuro-2a [2] were 4.57 and 5.21, respectively.

Consider `COc1ccc(-c2ccc3c(N4CCOC[C@@H]4C)nc(N4CCOC[C@@H]4C)nc3n2)cc1CO`, for which the values for the neurite formation score in the test on Neuro-2a [1] and with Neuro-2a [2] were 4.57 and 3.21, respectively.

As to `C[C@]1(O)C[C@@H](c2nc(-c3ccc4ccc(-c5ccccc5)nc4c3)c3c(N)nccn32)C1` [Linsitinib], the neurite formation score with Neuro-2a [1] stood at 4.9; in the test with Neuro-2a [2], 4.54.

On to `CC[C@H](CO)Nc1nc(NCc2ccccc2)c2ncn(C(C)C)c2n1` [Roscovitine (Seliciclib,CYC202)], for which the neurite formation score came out at 4.57 with Neuro-2a [1] and 4.38 with Neuro-2a [2].

As for `Cn1cc(C2=C(c3cn(CCCSC(=N)N)c4ccccc34)C(=O)NC2=O)c2ccccc21` [Ro 31-8220 Mesylate], the neurite formation score in the test with Neuro-2a [1] was determined as 4.54; in the test on Neuro-2a [2], 3.08.

Regarding `O=C1C(c2c(O)[nH]c3ccccc23)=Nc2ccccc21` [Indirubin], the figures for the neurite formation score in the test with Neuro-2a [1] and with Neuro-2a [2] were 4.88 and 4.42, respectively.

For the compound `Cc1csc(-c2nnc(Nc3ccc(Oc4ncccc4-c4ccnc(N)n4)cc3)c3ccccc23)c1`, the results for the neurite formation score in the test with Neuro-2a [1] and in the test with Neuro-2a [2] were 3.36 and 4.58, respectively.

On to `C=CC(=O)Nc1cccc(Oc2nc(Nc3ccc(N4CCN(C)CC4)cc3)ncc2Cl)c1`, for which the neurite formation score in the test on Neuro-2a [1] is 5.96; in the test with Neuro-2a [2] it was 4.25.

For `COc1c(OCCCN2CCOCC2)ccc2c3n(c(=NC(=O)c4cnc(N)nc4)nc12)CCN3` [BAY 80-6946 (Copanlisib)], the neurite formation score was 4.14 with Neuro-2a [1] and 4.76 in the test with Neuro-2a [2].

Turning to `CC(C)(C)NS(=O)(=O)c1cncc(-c2cc(F)c3nc(N)nn3c2)c1`, the neurite formation score in the test on Neuro-2a [1] was 4.36; with Neuro-2a [2] it was 4.92.
